According to PubChem BioAssay:
For some assays here: Measured potencies and affinities stand elsewhere. Active and inactive are the calls of the source. Unless noted, the rule behind the calls is not given here.

Key:
[1] = antimalarial activity against Dd2 strain (AID 2302;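 active = growth inhibition above 50% at the single 2 µM test dose, taken to imply half-maximal potency below 2 µM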;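 note: 0% = DMSO untreated growth and 100% = chloroquine plus artemisinin killed control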); settings: P. falciparum Dd2 in RBCs, LDH growth readout, 72 h; at 2 µM; stronger effect = higher value
[2] = human hepatoma cell viability loss – ATP luminescence, cytotoxicity control for P. falciparum antimalarial project, primary screen (AID 2303;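 active = inhibition above 50%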;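 note: 0% = DMSO wells and 100% = digitonin-killed cells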); settings: HepG2 viability, 24-48 h, at 10 µM, stronger effect = higher value
[3] = target: L-lactate dehydrogenase (Plasmodium falciparum (isolate CDC / Honduras)) (UniProt Q27743); assay: PfLDH activity inhibition – cell lysate, 3D7 strain, counter-screen for P. falciparum growth inhibition project (AID 2304);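 note: 0% = vehicle and 100% = reference inhibitor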; settings: P. falciparum 3D7 crude extract, LDH APAD/NBT absorbance; at 2 µM; stronger effect = higher value
Chain of L-lactate dehydrogenase (Plasmodium falciparum (isolate CDC / Honduras)) (Q27743 whole entry, looked up): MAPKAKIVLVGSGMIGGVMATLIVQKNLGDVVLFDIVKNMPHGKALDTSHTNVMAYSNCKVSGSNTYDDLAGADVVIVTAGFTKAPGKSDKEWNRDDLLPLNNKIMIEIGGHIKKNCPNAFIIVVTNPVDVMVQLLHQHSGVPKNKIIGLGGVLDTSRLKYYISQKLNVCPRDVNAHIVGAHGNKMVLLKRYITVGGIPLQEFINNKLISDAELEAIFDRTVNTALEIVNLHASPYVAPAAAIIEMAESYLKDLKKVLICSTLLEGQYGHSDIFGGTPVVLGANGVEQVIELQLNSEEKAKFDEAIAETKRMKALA

[4] = inhibition of 3D7 malaria parasite growth – strain 3D7 (AID 2306);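 note: 0% = DMSO wells and 100% = chloroquine plus artemisinin control wells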; settings: P. falciparum 3D7 erythrocytic growth, LDH absorbance, 72 h; at 2 µM; stronger effect = higher value
[5] = target: Calcium-dependent protein kinase 1 (Plasmodium falciparum (isolate 3D7)) (UniProt P62344); assay: PfCDPK1 kinase inhibitors, biochemical, TCAMS library (AID 1159585; cut-off not given, nearly all actives have IC50 up to about 0.98 µM;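 note: inhibitors leave more ATP so luminescence rises with inhibition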); settings: recombinant PfCDPK1, Kinase-Glo ATP depletion luminescence
Chain of Calcium-dependent protein kinase 1 (Plasmodium falciparum (isolate 3D7)) (P62344 whole entry, looked up): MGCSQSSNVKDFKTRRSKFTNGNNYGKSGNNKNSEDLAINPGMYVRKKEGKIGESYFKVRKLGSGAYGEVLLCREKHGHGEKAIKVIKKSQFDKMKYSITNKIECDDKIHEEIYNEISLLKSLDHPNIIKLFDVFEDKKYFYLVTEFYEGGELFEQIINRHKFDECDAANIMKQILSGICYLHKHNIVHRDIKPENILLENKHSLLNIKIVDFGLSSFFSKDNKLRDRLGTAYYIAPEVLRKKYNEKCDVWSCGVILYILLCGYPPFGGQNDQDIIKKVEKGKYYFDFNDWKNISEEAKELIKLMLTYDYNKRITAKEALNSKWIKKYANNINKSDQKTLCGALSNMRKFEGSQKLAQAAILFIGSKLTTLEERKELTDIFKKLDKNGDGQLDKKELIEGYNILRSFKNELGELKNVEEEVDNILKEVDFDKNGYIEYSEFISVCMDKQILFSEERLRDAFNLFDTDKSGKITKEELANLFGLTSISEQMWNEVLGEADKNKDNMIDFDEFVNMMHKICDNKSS

[6] = target: Plasmodium falciparum protein kinase 6 (PK6, PF3D7_1337100) (UniProt Q8IDW1); assay: PfPK6 kinase inhibitors, biochemical, TCAMS library (AID 1159586); settings: recombinant PfPK6, Kinase-Glo ATP depletion luminescence
Chain of Plasmodium falciparum protein kinase 6 (PK6, PF3D7_1337100) (Q8IDW1 1-305): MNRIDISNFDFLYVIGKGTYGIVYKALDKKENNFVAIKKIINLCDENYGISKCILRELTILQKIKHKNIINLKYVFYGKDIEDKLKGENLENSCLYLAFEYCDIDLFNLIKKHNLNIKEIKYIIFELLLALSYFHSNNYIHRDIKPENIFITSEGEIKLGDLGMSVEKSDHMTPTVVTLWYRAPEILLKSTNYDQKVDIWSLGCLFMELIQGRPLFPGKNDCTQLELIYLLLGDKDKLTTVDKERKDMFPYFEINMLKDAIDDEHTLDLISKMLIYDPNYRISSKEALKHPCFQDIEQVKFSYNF

[7] = target: Protein kinase 7 (PK7), Plasmodium falciparum 3D7 (PF3D7_0213400) (UniProt Q7YTF7); assay: inhibition of Plasmodium PK7 catalytic activity – biochemical, TCAMS antimalarial set, Kinase-Glo luminescence (AID 1159587); settings: recombinant PfPK7, Kinase-Glo ATP depletion luminescence
Chain of Protein kinase 7 (PK7), Plasmodium falciparum 3D7 (PF3D7_0213400) (Q7YTF7 1-343): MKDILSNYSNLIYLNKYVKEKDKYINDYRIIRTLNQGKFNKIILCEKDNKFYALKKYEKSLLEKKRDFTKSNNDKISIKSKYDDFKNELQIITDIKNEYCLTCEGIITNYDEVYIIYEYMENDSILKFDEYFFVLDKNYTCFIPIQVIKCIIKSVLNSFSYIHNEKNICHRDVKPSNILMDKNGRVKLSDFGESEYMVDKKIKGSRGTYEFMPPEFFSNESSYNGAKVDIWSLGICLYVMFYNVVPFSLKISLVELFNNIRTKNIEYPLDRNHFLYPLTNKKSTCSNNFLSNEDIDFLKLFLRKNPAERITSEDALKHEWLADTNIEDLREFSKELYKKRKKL

[8] = target: Calcium-dependent protein kinase 4 (Plasmodium falciparum (isolate 3D7)) (UniProt Q8IBS5); assay: PfCDPK4 kinase inhibitors, biochemical, TCAMS library (AID 1159588; cut-off not given, nearly all actives have IC50 up to about 0.91 µM); settings: recombinant PfCDPK4, Kinase-Glo ATP depletion luminescence
Chain of Calcium-dependent protein kinase 4 (Plasmodium falciparum (isolate 3D7)) (Q8IBS5 whole entry, looked up): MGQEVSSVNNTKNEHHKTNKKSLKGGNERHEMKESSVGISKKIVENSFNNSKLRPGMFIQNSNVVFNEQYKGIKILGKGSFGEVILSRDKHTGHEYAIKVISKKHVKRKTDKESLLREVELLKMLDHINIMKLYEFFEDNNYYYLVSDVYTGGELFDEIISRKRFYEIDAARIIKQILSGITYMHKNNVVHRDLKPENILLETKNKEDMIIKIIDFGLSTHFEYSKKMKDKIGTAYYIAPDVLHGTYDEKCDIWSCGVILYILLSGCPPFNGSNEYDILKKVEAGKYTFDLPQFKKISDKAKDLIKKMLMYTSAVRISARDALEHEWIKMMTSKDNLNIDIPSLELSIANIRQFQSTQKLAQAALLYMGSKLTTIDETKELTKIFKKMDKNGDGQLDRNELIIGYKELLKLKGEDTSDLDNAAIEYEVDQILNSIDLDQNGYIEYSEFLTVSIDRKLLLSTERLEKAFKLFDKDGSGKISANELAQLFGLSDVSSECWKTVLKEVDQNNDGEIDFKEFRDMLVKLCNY

COc1ccc(CNC2Cc3ccccc3C2)cc1-c1ccc(S(=O)(=O)NCc2ccccc2)s1
active: growth inhibition [4] 97%
inactive: growth inhibition [1] 25% | inhibition [2] 22% | inhibition [3] 4% | outcome [5] | outcome [6] | outcome [7] | outcome [8]

Cc1cccc2[nH]c(-c3cccc(-c4ccc(NC(=O)CN5CCN(C)CC5)cc4)c3)nc12
active: growth inhibition [1] 99% | growth inhibition [4] 101%
inactive: inhibition [2] 45% | inhibition [3] -8% | outcome [5] | outcome [6] | outcome [7] | outcome [8]

COc1cccc(OC(C)(C)c2nc(N[C@@H](C)c3ccccc3)c3cn[nH]c3n2)c1
inactive: inhibition [2] 44% | inhibition [3] -4% | outcome [5] | outcome [6] | outcome [7] | outcome [8]
active: growth inhibition [1] 69% | growth inhibition [4] 89%

O=[N+]([O-])c1ccc2nc(Nc3cccc(C(F)(F)F)c3)c(Nc3cccc(C(F)(F)F)c3)nc2c1
inactive: inhibition [2] -2% | inhibition [3] -4% | outcome [5] | outcome [6] | outcome [7] | outcome [8]
active: growth inhibition [1] 99% | growth inhibition [4] 101%

CN(CCN)Cc1cccc(-c2cccc(-c3nc4ccc(C(F)(F)F)cc4[nH]3)c2)c1
inactive: inhibition [2] 22% | inhibition [3] 0% | outcome [5] | outcome [6] | outcome [7] | outcome [8]
active: growth inhibition [1] 98% | growth inhibition [4] 99%

CC(O)C1CCCCN1C(=O)c1ccc(-c2ccc(-c3nc4ccc(F)cc4[nH]3)cc2)cc1 (stereo not given)
active: growth inhibition [1] 99% | growth inhibition [4] 101%
inactive: inhibition [2] 43% | inhibition [3] -3% | outcome [5] | outcome [6] | outcome [7] | outcome [8]

Cc1cc(NCCC(=O)NCCOc2ccccc2)nc(NCc2ccccc2C)n1
inactive: growth inhibition [1] 29% | inhibition [2] 17% | inhibition [3] 0% | outcome [5] | outcome [6] | outcome [7] | outcome [8]
active: growth inhibition [4] 92%

COc1ccc(CN2CCC(CNCCc3ccccc3Oc3ccccc3)CC2)cc1
active: growth inhibition [1] 56% | inhibition [2] 99% | growth inhibition [4] 85%
inactive: inhibition [3] 0% | outcome [5] | outcome [6] | outcome [7] | outcome [8]

Cc1cc(Cl)c(Cl)cc1NC(=O)Nc1cccc(C(F)(F)F)c1
inactive: inhibition [2] 1% | inhibition [3] -1% | outcome [5] | outcome [6] | outcome [7] | outcome [8]
active: growth inhibition [1] 99% | growth inhibition [4] 93%

COc1ccc(C=CC(=O)Nc2ccc(N3CCCC3)cc2)cc1
active: growth inhibition [4] 81%
inactive: growth inhibition [1] 9% | inhibition [2] -1% | inhibition [3] -1% | outcome [5] | outcome [6] | outcome [7] | outcome [8]

COCCNCc1nc(-c2ccc3c(Nc4ccc(F)c(O)c4)ccnc3c2)cs1
active: growth inhibition [1] 99% | growth inhibition [4] 101%
inactive: inhibition [2] -7% | inhibition [3] 6% | outcome [5] | outcome [6] | outcome [7] | outcome [8]

O=S(=O)(NC1CCN(c2ccnc3cc(Cl)ccc23)C1)c1ccc(C(F)(F)F)cc1 (stereo not given)
inactive: inhibition [2] 20% | inhibition [3] 2% | outcome [5] | outcome [6] | outcome [7] | outcome [8]
active: growth inhibition [1] 98% | growth inhibition [4] 100%

O=C(CCc1ccccc1)N[C@H](Cc1c[nH]c2ccccc12)C(=O)N1CCC(NCc2ccc3c(c2)Cc2ccccc2-3)CC1
inactive: growth inhibition [1] 8% | inhibition [3] -6% | outcome [5] | outcome [6] | outcome [7] | outcome [8]
active: inhibition [2] 53% | growth inhibition [4] 92%

O=C(Nc1ccc(Cn2ncc(N3CCCNCC3)c(Cl)c2=O)cc1)Nc1cccc(C(F)(F)F)c1
active: growth inhibition [4] 101%
inactive: growth inhibition [1] 30% | inhibition [2] 20% | inhibition [3] 0% | outcome [5] | outcome [6] | outcome [7] | outcome [8]

CCOc1ccc2nc(C)cc(NN=Cc3ccc(Cl)cc3)c2c1
active: growth inhibition [1] 100% | growth inhibition [4] 100%
inactive: inhibition [2] 0% | inhibition [3] 5% | outcome [5] | outcome [6] | outcome [7] | outcome [8]

CCN(c1ccccc1)S(=O)(=O)c1ccc(OC)c(NC(=O)c2cccc(C(F)(F)F)c2)c1
inactive: inhibition [2] 9% | inhibition [3] -2% | outcome [5] | outcome [6] | outcome [7] | outcome [8]
active: growth inhibition [1] 70% | growth inhibition [4] 90%

O=C(NC1CCN(CCC[C@]2(c3ccc(Cl)c(Cl)c3)CCCN(C(=O)c3ccccc3)C2)CC1)c1ccc(Cl)cc1
inactive: growth inhibition [1] 4% | inhibition [3] -1% | outcome [5] | outcome [6] | outcome [7] | outcome [8]
active: inhibition [2] 56% | growth inhibition [4] 95%

CC(C)N1CCN(C(=O)c2ccc(CN(C)CCCN3CCN(c4cccc(Cl)c4Cl)CC3)s2)CC1
inactive: growth inhibition [1] 35% | inhibition [3] 3% | outcome [5] | outcome [6] | outcome [7] | outcome [8]
active: inhibition [2] 74% | growth inhibition [4] 94%

c1ccc(COc2ccc(Nc3ncnc4ccc(-c5ccc(CN6CCSCC6)o5)cc34)cc2)cc1
active: growth inhibition [4] 94%
inactive: growth inhibition [1] 4% | inhibition [2] 4% | inhibition [3] 4% | outcome [5] | outcome [6] | outcome [7] | outcome [8]

Cc1ccc(C(=O)Nc2ccc(-c3nc4ccccc4[nH]3)cc2)cc1S(=O)(=O)N1CCOCC1
inactive: growth inhibition [1] 16% | inhibition [3] 4% | outcome [5] | outcome [6] | outcome [7] | outcome [8]
active: inhibition [2] 56% | growth inhibition [4] 90%

N#Cc1ccc(-c2ccc(C(=O)NCCCCN3CCC(c4ccc5c(c4OCC(N)=O)CCCC5)CC3)cc2)cc1
inactive: growth inhibition [1] 23% | inhibition [2] 21% | inhibition [3] -3% | outcome [5] | outcome [6] | outcome [7] | outcome [8]
active: growth inhibition [4] 87%

CC(C)c1ccc(Nc2nc(NCCc3cnc[nH]3)nc(NCc3ccccc3)n2)cc1
inactive: growth inhibition [1] 2% | inhibition [2] 1% | inhibition [3] -2% | outcome [5] | outcome [6] | outcome [7] | outcome [8]
active: growth inhibition [4] 98%

CCCCCCSc1nnc(COc2cccc3ccccc23)n1-c1ccc(OC)cc1
inactive: inhibition [2] 19% | inhibition [3] 3% | outcome [5] | outcome [6] | outcome [7] | outcome [8]
active: growth inhibition [1] 100% | growth inhibition [4] 99%

COc1ccc(Nc2ncc3c(-c4ccc(NC(=O)c5cccc(C(F)(F)F)c5)cc4)c[nH]c3n2)cc1OC
active: growth inhibition [4] 89%
inactive: growth inhibition [1] 30% | inhibition [2] 26% | inhibition [3] 4% | outcome [5] | outcome [6] | outcome [7] | outcome [8]

Cc1cc(NC(=O)NCCN2CCC(NS(=O)(=O)c3ccccc3F)CC2)c2ccccc2n1
active: growth inhibition [4] 81%
inactive: growth inhibition [1] 44% | inhibition [2] 0% | inhibition [3] -4% | outcome [5] | outcome [6] | outcome [7] | outcome [8]

O=C(CCc1cccnc1)Nc1cccc(-c2ccc(-c3nc4ccc(C(F)(F)F)cc4[nH]3)s2)c1
active: growth inhibition [4] 89%
inactive: growth inhibition [1] 13% | inhibition [2] 35% | inhibition [3] 2% | outcome [5] | outcome [6] | outcome [7] | outcome [8]

COc1ccc(C(=O)N2CCC3(CC2)C(=O)N(CC(=O)NCC2CCCCC2)CN3c2ccccc2)cc1
inactive: inhibition [2] 18% | inhibition [3] 3% | outcome [5] | outcome [6] | outcome [7] | outcome [8]
active: growth inhibition [1] 99% | growth inhibition [4] 100%

CC(C)CNCc1ccc(-c2ccc(CN(C(=O)NCCc3ccccc3)C3CCN(Cc4ccccc4)CC3)cc2)cc1
inactive: inhibition [2] 37% | inhibition [3] -3% | outcome [5] | outcome [6] | outcome [7] | outcome [8]
active: growth inhibition [1] 62% | growth inhibition [4] 98%

CC[C@H](N=C(Nc1ccc(-c2ccccc2)cc1)Nc1ccc(C#N)cc1O)c1ccccc1
active: growth inhibition [1] 97% | growth inhibition [4] 99%
inactive: inhibition [2] -6% | inhibition [3] 4% | outcome [5] | outcome [6] | outcome [7] | outcome [8]

CCc1c[nH]c2c(N3CCCS3(=O)=O)cc(C(=O)N[C@@H](Cc3ccccc3)[C@H](O)CNC(C)(C)CCCC(C)C)cc12
inactive: inhibition [2] 13% | inhibition [3] -2% | outcome [5] | outcome [6] | outcome [7] | outcome [8]
active: growth inhibition [1] 98% | growth inhibition [4] 96%

O=C(Nc1cccc(CN2CCCN(Cc3cccc(O)c3)CC2)c1)c1ccc(-c2ccccc2)cc1
active: growth inhibition [1] 66% | growth inhibition [4] 101%
inactive: inhibition [2] 28% | inhibition [3] 3% | outcome [5] | outcome [6] | outcome [7] | outcome [8]

Clc1ccccc1/C=C/c1cncnc1Nc1ccc2nc(Cc3ccccc3)[nH]c2c1
inactive: growth inhibition [1] 26% | inhibition [2] 4% | inhibition [3] -1% | outcome [5] | outcome [6] | outcome [7] | outcome [8]
active: growth inhibition [4] 96%

CCc1ccc(NC(=O)c2cccc(CN3CCCN(Cc4ccc(OC)cc4)CC3)c2)cc1
inactive: growth inhibition [1] -6% | inhibition [2] 35% | inhibition [3] 5% | outcome [5] | outcome [6] | outcome [7] | outcome [8]
active: growth inhibition [4] 97%

CC1(C)N=C(N)N=C(N)N1OCCCCCCOc1ccc(Cl)c2ccccc12
active: growth inhibition [1] 94% | inhibition [2] 62% | growth inhibition [4] 91%
inactive: inhibition [3] 1% | outcome [5] | outcome [6] | outcome [7] | outcome [8]

COc1ccc(N2CCN(CCCCNC(=O)c3ccc(NC(=O)c4ccc(Cl)cc4)cc3)CC2)c(OC)c1
inactive: growth inhibition [1] 22% | inhibition [2] 25% | inhibition [3] 6% | outcome [5] | outcome [6] | outcome [7] | outcome [8]
active: growth inhibition [4] 97%

O=C(Cc1ccc([N+](=O)[O-])cc1)N1CCc2cc3nccc(N4CCN5CCC[C@H]5C4)c3cc21
active: growth inhibition [4] 95%
inactive: growth inhibition [1] 7% | inhibition [2] -7% | inhibition [3] -4% | outcome [5] | outcome [6] | outcome [7] | outcome [8]

CCc1c(CCNCCCCCCNCCc2ccc([N+](=O)[O-])cc2)ccc(O)c1O
inactive: growth inhibition [1] 23% | inhibition [2] 5% | inhibition [3] -1% | outcome [5] | outcome [6] | outcome [7] | outcome [8]
active: growth inhibition [4] 94%

CCCCCOc1ccc(C(O)C(CCC(CN2CCCCCC2)C(O)c2ccc(OCCCCC)cc2)CN2CCCCCC2)cc1 (stereo not given)
active: growth inhibition [1] 93% | inhibition [2] 99% | growth inhibition [4] 99%
inactive: inhibition [3] 0% | outcome [5] | outcome [6] | outcome [7] | outcome [8]

COc1ccc2nccc([C@@H](O)CN3CCC(NCc4cc5oc(=O)n(C)c5cc4F)CC3)c2c1
active: growth inhibition [1] 72% | growth inhibition [4] 99%
inactive: inhibition [2] -3% | inhibition [3] -2% | outcome [5] | outcome [6] | outcome [7] | outcome [8]

O=C(C=Cc1ccc(Cl)c(Cl)c1)NCCCCCN1CCC(CCNC(=O)C(c2ccccc2)c2ccccc2)CC1
inactive: growth inhibition [1] 43% | inhibition [3] 4% | outcome [5] | outcome [6] | outcome [7] | outcome [8]
active: inhibition [2] 61% | growth inhibition [4] 90%
